Test results published in PubChem BioAssay (NCI).
This is part of a sample that, as a whole, favours compounds with a hit. Of some 79,000 tested, about 15% had one in any assay. A number with no mark means an inactive call. Activity calls are given as the source filed them. Cut-off read from the data, not from the text of the source: active = growth inhibition above about 70%; inactive = the rest.

Test: NCI Yeast Anticancer Drug Screen. Data for the mec2-1 strain (AID 157)
Settings: S. cerevisiae mec2-1 strain, stronger effect = higher value
Description: Growth inhibition of yeast strains with defined genetic alterations is measured as a screen for potential anti-cancer activity. Selected strains with alterations in DNA damage repair or cell cycle control were exposed to compounds and growth inhibition was measured relative to vehicle treated controls. The strain used in this assay is mec2-1

[1] = at 5.0 µM (retest, dose inferred, filed as 0.5)
[2] = at 50.0 µM (retest, dose inferred, filed as 5.0)

Row | SMILES | growth inhibition [1] [%] | growth inhibition [2] | growth inhibition (at 50.0 µM)
1 | O=S1(=O)CC=C1c1ccccc1 | 8 | 92% (active) | 96.5% (active)
2 | O=C(Cc1nc2ccccc2s1)C(=O)Nc1ccc(Cl)cc1 | -1 | 2% | 23.1%
3 | CC(NNC(=S)N1CCCCCC1)c1cc2ccccc2cn1 (configuration not stated) | 65 | 97% (active) | 78.7% (active)
4 | CCCCC(/C=N\NC(=O)c1ccc[n+](C)c1)=C/c1ccccc1 | 1 | -3% | 95.4% (active)
5 | CN(C)Cc1cc(C(C)(C)C)cc(C2CCCCC2)c1O | -9 | 66% | 38.5%
6 | CCN(CC)CCNc1ccc2nnn3c4ccccc4c(=O)c1c23 | -31 | 21% | 17.7%
7 | Cc1ccc(C(CN)(CCBr)c2ccc(C)cc2)cc1 | 50 | 98% (active) | 99.5% (active)
8 | CCCCN(CCCC)CC(O)c1cccc2c(Cl)cccc12 (configuration not stated) | 8 | 75% (active) | 71.7% (active)
9 | CCCCC(Oc1cc(C(C)(C)C)c(O)c(C(C)(C)C)c1)C(=O)O (configuration not stated) | 12 | 70% (active) | 99.4% (active)
10 | CN=S(=O)(OCCCCOS(=O)(=NC)c1ccccc1)c1ccccc1 (configuration not stated) | 9 | 8% | -2.25%
11 | O=[N+]([O-])c1ccc(NC(=S)N/N=C(\c2ccccc2)c2ccccn2)cc1 | -32 | 79% (active) | 66.2%
12 | CCCCCCCCCCCCCCCCCC(=O)OCCOCCO | -22 | -46% | -0.25%
13 | CCCC(CC)c1cc(O)c(O)cc1C(CC)CCC (configuration not stated) | -18 | 33% | 69.5%
14 | COc1cc2c(cc1OC)C(=O)C(C)(c1ccccc1)NC2 (configuration not stated) | 9 | 42% | 98.8% (active)
